Source: PubChem BioAssay AID1851 (National Center for Advancing Translational Sciences (NCATS), 2009)
Among all 16,000 compounds or so, about 2,600 (16%) were called active. Roughly 20% stayed inconclusive and do not appear here. Calls follow the shape of the dose curve; as a rule, active = well fitted curve in the direction sought with a large enough effect; inconclusive = small, poorly fitted or top-dose-only effect, or effect the other way; inactive = no such curve, though single readings can be large or run the other way. Not all results are given here.

molecular target: Cytochrome P450 2D6 (Homo sapiens) (UniProt P10635); assay: Cytochrome panel assay with activity outcomes; settings: recombinant CYP, pro-luciferin dealkylation, luminescence, p450-cyp2d6; series mostly up to 57.1 µM; activity, negative = inhibition: at the top concentration
Sequence (P10635 whole entry, looked up): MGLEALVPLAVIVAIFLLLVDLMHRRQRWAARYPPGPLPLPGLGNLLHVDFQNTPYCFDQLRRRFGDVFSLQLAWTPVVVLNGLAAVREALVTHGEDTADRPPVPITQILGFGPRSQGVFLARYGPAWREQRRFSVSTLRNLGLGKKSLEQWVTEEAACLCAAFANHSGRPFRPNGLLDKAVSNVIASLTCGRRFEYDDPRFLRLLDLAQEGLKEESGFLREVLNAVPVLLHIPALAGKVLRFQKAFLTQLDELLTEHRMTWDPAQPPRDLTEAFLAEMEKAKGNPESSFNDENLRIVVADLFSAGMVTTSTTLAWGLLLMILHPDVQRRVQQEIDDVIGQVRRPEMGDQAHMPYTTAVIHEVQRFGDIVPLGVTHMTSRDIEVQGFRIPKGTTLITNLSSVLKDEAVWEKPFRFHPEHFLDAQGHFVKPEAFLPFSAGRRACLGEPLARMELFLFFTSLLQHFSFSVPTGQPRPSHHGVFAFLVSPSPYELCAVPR
% is scaled to controls: 0 for no effect and ±100 for the full control effect.

| SMILES | activity, negative = inhibition | AC50 |
| --- | --- | --- |
| COC(=O)N1CCC2(CC1)CCN(c1ncccn1)CC2 | 12.2% (inactive) |  |
| O=C(COc1ccc([N+](=O)[O-])cc1)Nc1ccc(C(=O)NCc2cccnc2)cc1 |  | 3.16 µM (active) |
| COc1ccccc1-c1nccc(-n2ccnc2)n1 |  | 15.8 µM (active) |
| N[C@H](C(=O)O)[C@H](OCc1ccccc1)C(=O)O |  | 7.94 µM (active) |
| CC(=O)Nc1ccc(Cc2ccc3[nH]c(=O)cc(C)c3c2)cc1 | 2.4% [at 11.4 µM] (inactive) |  |
| CC(C)(C)NC(=S)Nc1ccc(Nc2ccccc2)cc1 |  | 14.1 µM (active) |
| COc1ccc(OC)c2[nH]c(=O)c(CCNC(=O)c3ccc(S(=O)(=O)N(C)C)cc3)cc12 | 4.82% (inactive) |  |
| CC(C)C(C(=O)NCC1CCCO1)N(Cc1ccco1)C(=O)CNS(=O)(=O)c1ccc(F)cc1 (centres undefined) | -2.69% (inactive) |  |
| CCCCCCCCN1C(=O)N(C)C(N(O)C(=O)NC)C1(C)C (centres undefined) | -18.4% (inactive) |  |
| CC(C)NC(=O)N1CC2(CCN(S(=O)(=O)c3ccccc3)CC2)C1 | 0.223% (inactive) |  |
| CN(CCOc1ccc(C[C@H](Nc2ccccc2C(=O)c2ccccc2)C(=O)O)cc1)c1ccccn1 |  | 0.0316 µM (active) |
| CCN(CC)S(=O)(=O)c1cc(C(=O)Nc2ccccc2C(=O)O)ccc1OC | 0.338% (inactive) |  |
| COc1ccc2c(c1)CCC1C2CC[C@]2(C)[C@H](NCCCCCCN3C(=O)C=CC3=O)CC[C@@H]12 (some centres undefined) | 1.35% (inactive) |  |
| CN(C)c1ncc2nc(-c3cccs3)c(=O)n(Cc3cccs3)c2n1 | 2.06% (inactive) |  |
| Cc1cc(Cl)ccc1NC(=O)CN1CCC(C(O)(c2ccccc2)c2ccccc2)CC1 |  | 14.1 µM (active) |
| CC(=O)Nc1ccc(S(=O)(=O)N2CCN(c3nc(NC4CCCC4)c4ccccc4n3)CC2)cc1 |  | 12.6 µM (active) |
| O=C1NC(O)=NC1(c1ccccc1)c1ccccc1 | 1.34% (inactive) |  |
| O=c1c2ccccc2c(-c2ccccc2)nn1Cc1ccc(Cl)cc1 |  | 11.2 µM (active) |
| Cc1cc2c(=O)[nH]c(N)nc2nc1C | 14.7% [at 11.4 µM] (inactive) |  |
| CCCCOc1ccccc1C1CC(=O)NC2=C1C(=O)CCC2 (centres undefined) | -1.31% (inactive) |  |
| CCCS(=O)(=O)N1CCCC(C(=O)NCc2cccnc2)C1 (centres undefined) | -1.8% (inactive) |  |
| CCC1Oc2ccccc2N(CC(=O)NCCCN2CCCCC2C)C1=O (centres undefined) |  | 3.16 µM (active) |
| COCC(=O)O[C@]1(CCN(C)CCCc2nc3ccccc3[nH]2)CCc2cc(F)ccc2[C@@H]1C(C)C |  | 0.316 µM (active) |
| Cc1ccccc1N1CCN(C(=O)c2ccccc2NC(=O)/C=C\C(=O)O)CC1 | 2.71% (inactive) |  |

| SMILES | activity, negative = inhibition | AC50 |
| --- | --- | --- |
| COC(=O)[C@@]1(Cc2ccc(OC)cc2)[C@@H]2C(=CC(=O)[C@H]2CC(=O)C(=O)N2CCCC2)CN1C(=O)c1ccccc1 | -5.71% (inactive) |  |
| O=c1c(-c2cccc(Cl)c2)nc2cncnc2n1-c1ccccc1 | -20.1% (inactive) |  |
| CCOC(=O)N1CCC(NC(=O)CCC(=O)N2CCOc3ccccc32)CC1 | -9.58% (inactive) |  |
| Cn1sc(NC(=O)c2ccccc2)nc1=O | -0.613% (inactive) |  |
| Cc1c(C(=O)Nc2ccc(OCc3ccccc3)cc2)cccc1[N+](=O)[O-] | -5.06% (inactive) |  |
| CC(C)(N=NC(C)(C)C1=NCCN1)C1=NCCN1 | 6.75% [at 11.4 µM] (inactive) |  |
| CCOC(=O)CSc1nnc(CSc2nc3sc4c(c3c(=O)[nH]2)CCCC4)n1-c1ccccc1 | -29.7% (inactive) |  |
| c1ccc2c(Nc3ccncc3)nc(-c3ccc4c(c3)OCO4)nc2c1 |  | 20 µM (active) |
| COc1ccc(OC)c2c(=S)c3ccccc3[nH]c12 | 7.78% (inactive) |  |
| CC(=O)c1cnc2cc(C)nn2c1C | -4.17% (inactive) |  |
| Clc1ccc2c(c1)C=Nc1c(NCc3ccccc3)ncnc1O2 | -0.537% (inactive) |  |
| COCCn1c(=O)c(C)nc2cnc(N3CCN(C)CC3)nc21 | 14.1% (inactive) |  |
| Nc1nnc(CC(=O)N/N=C/c2cccc([N+](=O)[O-])c2)s1 | -21.2% (inactive) |  |
| COc1ccc(S(=O)(=O)n2ccc(-c3cnc(-c4ccccc4)s3)n2)cc1 | -30% (inactive) |  |
| CC1CCCN(C(=O)c2sc3cc([N+](=O)[O-])ccc3c2Cl)C1 (centres undefined) |  | 10 µM (active) |
| CCNc1ncc2nc(C)c(=O)n(Cc3ccc(F)cc3)c2n1 | -4.78% (inactive) |  |
| COC(=O)N1CCC2(CCCN(Cc3ccccc3OC)C2)CC1 |  | 3.16 µM (active) |
| Cc1cccc(C)c1NC(=O)CCN1C(=O)C2C3CCC(C3)C2C1=O (centres undefined) | -0.973% (inactive) |  |
| N[C@@](CCc1ccccc1)(C(=O)O)c1ccccc1 | 0.379% [at 11.4 µM] (inactive) |  |
| O=C(c1cc(-c2ccccc2Cl)on1)N1CCN(C(=O)c2ccco2)CC1 | -1.39% (inactive) |  |
| COC(=O)[C@@H]1CC[C@H](C)[C@@H](c2ccc(C)cc2)N1C(=O)c1ccc(/C=N\O[C@@H](C)CN2CCCCc3nc(C)c(C)cc32)cc1 | -20.9% [at 11.4 µM] (inactive) |  |
| C[C@@H](N1CCOCC1)[C@@](O)(c1ccccc1)c1ccccn1 | -15% [at 11.4 µM] (inactive) |  |
| CCOCCCN1C(=O)CN(C2CCCCCC2)C(=O)C1c1ccc(OC)cc1 (centres undefined) | -20.1% (inactive) |  |
| COc1ccccc1-c1ccc2ncnc(NCc3cccnc3)c2c1 |  | 7.94 µM (active) |

| SMILES | activity, negative = inhibition | AC50 |
| --- | --- | --- |
| COc1ccc(/C=C2\N=C(SC)N(C)C2=O)cc1 | -32.1% (inactive) |  |
| Cc1ccc(Oc2ncc(CN3CCOCC3)s2)cc1 | -14.5% (inactive) |  |
| Cc1cc(N)c2ccccc2[n+]1CCCCCCCCCCCCCC[n+]1c(C)cc(N)c2ccccc21 |  | 7.94 µM (active) |
| C#CCSc1nnc(-c2sc(-c3ccccc3)nc2C)n1C |  | 6.31 µM (active) |
| Cc1ccnc(NS(=O)(=O)c2ccc(NC(=O)C3CCCNC3=O)cc2)n1 (centres undefined) | 8.52% (inactive) |  |
| C=CCN1C(=O)CN=C1Nc1ccccc1 | 2.01% (inactive) |  |
| N#CCCn1c(=O)c(-c2ccc(F)cc2)nc2cnc(Oc3cccc(Cl)c3)nc21 | 1.43% (inactive) |  |
| CC(C)[C@@H]1O[C@H](/C=C\c2ccccc2)OCC1(C)C | -1.61% [at 11.4 µM] (inactive) |  |
| Cn1c(CCNC(=O)c2ccccc2Cl)n[nH]c1=S | -4.47% (inactive) |  |
| Cn1c(=O)cnc2cnc(Nc3ccccc3)nc21 | -14.9% (inactive) |  |
| Clc1ccccc1-c1cc(NCc2cccnc2)ncn1 | -2.97% (inactive) |  |
| Cc1cnc(CNc2cc(-c3ccoc3)ncn2)cn1 | 9.36% (inactive) |  |
| CC(=O)N1CCC2(CC1)CN(C(c1ccccc1)c1ccccc1)C2 | 13.1% (inactive) |  |
| O=C(c1ccc2c(=O)n(CC3CCCO3)c(=S)[nH]c2c1)N1CCN(c2ccccc2)CC1 (centres undefined) | -17.4% (inactive) |  |
| N=C(N)N1CCc2ccccc2C1 | -1.24% [at 25.6 µM] (inactive) |  |
| CCOC(=O)c1cnc2ccc(C)cc2c1Sc1ccccc1C(=O)OC | -21.2% (inactive) |  |
| CC(=O)NC1(c2cccc(F)c2)CCN(CC(=O)NC2CCCCC2)CC1 | -8.39% (inactive) |  |
| O=C(Nc1nc(-c2ccccc2)cs1)c1ccc(Br)o1 | -26.9% (inactive) |  |
| COCCCN1C(=O)C(=O)/C(=C(/O)c2ccc(OC)cc2C)C1c1cccnc1 (centres undefined) | -1.26% (inactive) |  |
| O=C(NNC(=O)C1CCN(S(=O)(=O)c2ccc(Cl)cc2)CC1)c1ccc(Cl)cc1 | -4.04% (inactive) |  |
| C=CCn1c(SCC(=O)NC2CCCCC2)nnc1C1CCCCC1 | -0.906% (inactive) |  |
| c1ccc2cc(-c3csnn3)ccc2c1 | -25.1% (inactive) |  |
| COc1ccc2[nH]cc(CCNc3ncnc4ccc(-c5ccoc5)cc34)c2c1 |  | 5.01 µM (active) |
| C[C@H]1COC(=O)[C@H](Cc2ccccc2)NC(=O)[C@@H](C)COC(=O)[C@H](Cc2ccccc2)NC1=O | 13.8% [at 11.4 µM] (inactive) |  |

| SMILES | activity, negative = inhibition | AC50 |
| --- | --- | --- |
| C=CCc1cc(C=O)cc(OC)c1OCc1ccc(Cl)cc1 | -12.6% (inactive) |  |
| C=CC[C@@H]1C=C[C@@H](O/N=C\[C@@H](OC)[C@H](C)/C=C\CC(=O)OC)[C@@H](CO)O1 | 4.18% [at 11.4 µM] (inactive) |  |
| CCc1ccc2c(c1)c(N=NC1=NC(=O)CS1)c(O)n2CC | 1.76% (inactive) |  |
| CC(=O)Nc1ccc(C2=NN(CC#N)C(=O)SC2)cc1 | -16.9% (inactive) |  |
| CCO/C([O-])=N/c1c[n+](N2CCOCC2)no1 | 11.1% [at 25.6 µM] (inactive) |  |
| Cc1ccc(NC(=O)CN(C)C(=O)CSc2n[nH]c(N)n2)cc1 | -2.04% (inactive) |  |
| CC(C)C(O)(C(C)C)C(C)C | 8.61% [at 11.4 µM] (inactive) |  |
| O=c1c(-c2ccc(O)cc2)coc2cc(O)cc(O)c12 | 6.84% (inactive) |  |
| CN1CCC(=NNC(=O)CSCc2ccccc2)CC1 | -21.6% (inactive) |  |
| Cc1ccc(S(=O)(=O)Nc2ccccc2C=O)cc1 | -1.56% [at 11.4 µM] (inactive) |  |
| COc1ccc(OC)c(C2N(c3cc(C)on3)C(=O)C3CCCN32)c1 (centres undefined) | 21.9% (inactive) |  |
| OCCCNc1ncnc2[nH]ncc12 | 15.1% [at 11.4 µM] (inactive) |  |
| CCCc1nnc(SCC(=O)N2CCCCC2)n1CC1CCCO1 (centres undefined) | -8.47% (inactive) |  |
| CC(C)=NNc1ncnc2nc[nH]c12 | 12.8% [at 11.4 µM] (inactive) |  |
| O=[N+]([O-])c1ccc(N2CCCC2)cc1N1CCCC1 | -17.6% (inactive) |  |
| N[C@@H]1[C@@H]2[C@@H]3C[C@H]4N(CC[C@@]14C(=O)C(=O)O)CC3=CCO[C@@H]2CC(=O)O | -4.74% [at 11.4 µM] (inactive) |  |
| CCc1ccc(OCC(=O)OC2CCS(=O)(=O)C2)cc1 (centres undefined) | 12.6% (inactive) |  |
| COC(=O)c1cc(/C=C/c2ccccc2)on1 | 8.93% (inactive) |  |
| COCCNc1ncnc2ccc(-c3c(C)noc3C)cc12 | -2.91% (inactive) |  |
| COc1ccc(N2CCN(C(=S)Nc3cc(C)cc(C)c3)CC2)cc1 | -6.18% (inactive) |  |
| CCc1ccc(N(C(=O)c2csnn2)C(C(=O)NC(C)(C)C)c2ccncc2)cc1 (centres undefined) | -26.1% (inactive) |  |
| COc1cc(C)nc(N2CCCC(C(=O)Nc3cc(Cl)ccc3OC)C2)n1 (centres undefined) | -2.34% (inactive) |  |
